Measured values as given in PMC5540273 (PLoS ONE, 2017).

Legend:
Details in all cases: concentration: 1 μM, replicates: in singlicate; n = 1
[1] = test system: CSK
[2] = test system: CSNK1A1L
[3] = test system: CSNK1A1
[4] = test system: CSNK1D
[5] = test system: CSNK1E
[6] = test system: CSNK1G1
[7] = test system: CSNK1G2
[8] = test system: CSNK1G3
[9] = test system: CSNK2A1
[10] = test system: CSNK2A2
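Note: KINOMEscan kinase panel screen.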

Structure (SMILES)	%Inh [1] [%]	%Inh [2] [%]	%Inh [3] [%]	%Inh [4] [%]	%Inh [5] [%]	%Inh [6] [%]	%Inh [7] [%]	%Inh [8] [%]	%Inh [9] [%]	%Inh [10] [%]
COc1ccc(CSc2nnc(-c3ccc4nccn4c3)o2)cc1C(F)(F)F	0	0	18	0	0	15	0	0	0	21
COc1ccc(CSc2nnc(-c3ccc4ncsc4c3)o2)cc1C(F)(F)F	0	0	0	0	0	0	0	0	0	2
COc1cccc(C2=C(Nc3cc(Cl)c(O)c(Cl)c3)C(=O)NC2=O)c1 [SB-390767]	0	5	0	13	24	100	0	25	0	0
O=C1NC(=O)C(c2ccc(Cl)cc2)=C1Nc1cccc(Cl)c1 [SB-317651]	0	16	22	0	0	0	0	88	0	0
Cc1ccc(-c2nc(Nc3ccncc3)c3ccccc3n2)s1 [GSK189015]	0	13	24	33	22	14	12	35	27	30
